PubChem BioAssay (EPA / NIEHS)
Records with an inconclusive call do not appear. Active and inactive are the calls of the source. The calls were made as follows, unless noted: active = hit-call score of the fitted dose curve at least 0.9, where 1 is the maximum; inconclusive = response in the unintended direction; inactive = score below 0.9.

biological target: PGR (gene 5241) (UniProt P06401); assay: TOX21_PR_LUC_Followup_Agonist: Tox21 HEK293 Progesterone Receptor (PR) Agonism Luciferase Follow-Up Assay (AID 2283937; active = hit-call score of the fitted dose curve at least 0.9, where 1 is the maximum; inactive = score below 0.9)
Sequence (P06401 whole entry, looked up): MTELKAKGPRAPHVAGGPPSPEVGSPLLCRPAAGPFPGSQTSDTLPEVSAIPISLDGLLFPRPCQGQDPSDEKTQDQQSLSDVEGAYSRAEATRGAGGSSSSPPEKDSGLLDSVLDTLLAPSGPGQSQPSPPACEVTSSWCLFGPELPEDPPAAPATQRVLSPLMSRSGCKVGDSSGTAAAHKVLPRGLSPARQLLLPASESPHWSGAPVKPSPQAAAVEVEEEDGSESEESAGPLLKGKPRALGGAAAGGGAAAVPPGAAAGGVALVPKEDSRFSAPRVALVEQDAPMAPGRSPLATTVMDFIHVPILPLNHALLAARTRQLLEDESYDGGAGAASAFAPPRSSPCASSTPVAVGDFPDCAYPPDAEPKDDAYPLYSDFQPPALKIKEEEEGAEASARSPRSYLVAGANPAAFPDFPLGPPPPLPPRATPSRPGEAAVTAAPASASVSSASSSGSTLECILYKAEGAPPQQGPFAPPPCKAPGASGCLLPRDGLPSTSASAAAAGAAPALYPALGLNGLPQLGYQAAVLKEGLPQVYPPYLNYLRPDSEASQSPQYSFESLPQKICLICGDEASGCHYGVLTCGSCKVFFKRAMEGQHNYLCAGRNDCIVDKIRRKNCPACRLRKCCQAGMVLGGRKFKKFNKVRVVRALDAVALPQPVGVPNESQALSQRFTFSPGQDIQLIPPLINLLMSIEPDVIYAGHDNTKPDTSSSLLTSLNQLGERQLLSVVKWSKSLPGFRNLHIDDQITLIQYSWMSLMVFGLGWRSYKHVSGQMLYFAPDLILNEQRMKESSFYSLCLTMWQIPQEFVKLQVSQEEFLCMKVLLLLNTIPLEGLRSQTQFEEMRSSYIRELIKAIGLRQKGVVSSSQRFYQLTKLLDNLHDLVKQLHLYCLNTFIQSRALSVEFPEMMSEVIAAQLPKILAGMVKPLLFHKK
Procedure, shortened: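 Seed HEK293-PR-A-luc cells, wait 5 h, add compounds in DMSO, incubate 16 h at 37C, add ONE-Glo, read luminescence after 30 min. Activity is increase over DMSO controls; run with a viability counter-screen.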

SMILES	outcome
OC(c1ccc(Cl)cc1)(c1ccc(Cl)cc1)c1cccnc1	inactive
CC(C)CC(C)(c1ccc(O)cc1)c1ccc(O)cc1	inactive
Cc1ccccc1OP(=O)(Oc1ccccc1C)Oc1ccccc1C	inactive

biological target: PGR (gene 5241) (UniProt P06401); assay: TOX21_PR_LUC_Followup_Antagonist: Tox21 HEK293 Progesterone Receptor (PR) Antagonism Luciferase Follow-Up Assay (AID 2283938);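 also: curve fitted upward as signal gain over DMSO baseline despite antagonist label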
Procedure, shortened: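 Luciferase reporter in HEK293-PR-A-luc cells: 16 h compound treatment at 37C, ONE-Glo luminescence detection, DMSO as negative control and baseline.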

SMILES	outcome	AC50
CC(C)(C1CCC(O)CC1)C1CCC(O)CC1 (stereo not given)	inactive	
O=S(=O)(c1ccc(Cl)cc1)c1cc(Cl)c(Cl)cc1Cl		61 µM (active)
OC(c1ccc(Cl)cc1)(c1ccc(Cl)cc1)c1cccnc1		62.2 µM (active)
CC(O)(CS(=O)(=O)c1ccc(F)cc1)C(=O)Nc1ccc(C#N)c(C(F)(F)F)c1 (stereo not given)		6.97 µM (active)
CC(C)CC(C)(c1ccc(O)cc1)c1ccc(O)cc1		12.2 µM (active)
Cc1ccccc1OP(=O)(Oc1ccccc1C)Oc1ccccc1C	inactive	
Nc1ccc(-c2ccccc2)cc1	inactive	
CCOP(=S)(OCC)Oc1ccc(Cl)cc1Cl	inactive	
CCCSP(=S)(OCC)Oc1ccc(SC)cc1 (stereo not given)	inactive	
O=S(=O)(Oc1ccc(Cl)cc1)c1ccc(Cl)cc1	inactive	
O=[N+]([O-])c1ccc(Nc2ccccc2)cc1		12.8 µM (active)
CCCSP(=S)(OCC)Oc1ccc(Cl)cc1Cl (stereo not given)		24.3 µM (active)
